ChEMBL document CHEMBL4513149, “CO-ADD screening of MMV (CH) - MMV compounds” (2021)
Results with a measured potency or affinity are listed apart.

Experiments:
Klebsiella pneumoniae = settings: Concentration 20 uM; ASSAY_TEST Inhibition of Bacterial Growth; detection method Absorption (OD600); MEDIA CAMHB; plate type 384well; NBS; CORNING #3640; time 18 hr
Candida albicans = settings: 20 µM
Cryptococcus neoformans = settings: Concentration 20 uM; ASSAY_TEST Inhibition of Fungal Growth; detection method Resazurin; Absorption (OD600-OD570); plate type 384well; NBS; CORNING #3640

Compound: CC(C)n1nc(-c2cc3c(Cl)cccc3[nH]2)c2c(N)ncnc21
- Inhibition (Klebsiella pneumoniae): 6.59%
- Inhibition (Candida albicans): 5.11%
- Inhibition (Cryptococcus neoformans): -4.09%

Compound: COc1ccc(C2CC(c3cccs3)=NN2C(=O)c2ccco2)cc1OC (stereo not drawn)
- Inhibition (Klebsiella pneumoniae): 20.7%
- Inhibition (Candida albicans): 5.76%
- Inhibition (Cryptococcus neoformans): -8.05%

Compound: COC(=O)c1c(NC(=O)c2c(F)c(F)c(F)c(F)c2F)sc2c1CCCCC2
- Inhibition (Klebsiella pneumoniae): 11.31%
- Inhibition (Candida albicans): 6.8%
- Inhibition (Cryptococcus neoformans): -13.49%

Compound: Cl.Cl.Cl.NS(=O)(=O)c1cncc(-c2ccc3nccc(-c4cn[nH]c4)c3n2)c1
- Inhibition (Klebsiella pneumoniae): -1.63%
- Inhibition (Candida albicans): 3.16%
- Inhibition (Cryptococcus neoformans): -2.89%

Compound: O=C(NC1CCN(c2ccnc3ccccc23)C1)c1cccc(C(F)(F)F)c1 (stereo not drawn)
- Inhibition (Klebsiella pneumoniae): 12.02%
- Inhibition (Candida albicans): 3.54%
- Inhibition (Cryptococcus neoformans): -3.95%

Compound: CN(C(=O)c1cc2c(-c3cncnc3)cccc2[nH]1)c1ccccc1
- Inhibition (Klebsiella pneumoniae): 10.84%
- Inhibition (Candida albicans): 6.97%
- Inhibition (Cryptococcus neoformans): -9.57%

Compound: O=C(Nc1ccc(F)c(-c2nc3cc(-c4ccccc4)cnc3[nH]2)c1)N1CCCC1
- Inhibition (Klebsiella pneumoniae): 7.38%
- Inhibition (Candida albicans): 49.9%
- Inhibition (Cryptococcus neoformans): -3.95%

Compound: COc1ccc(-c2cnc3ccc(N4CCCC4)nn23)cc1OC
- Inhibition (Klebsiella pneumoniae): 12.07%
- Inhibition (Candida albicans): 4.32%
- Inhibition (Cryptococcus neoformans): -8.28%

Compound: CCc1nc2ccc(Cl)cn2c1C(=O)NCc1ccc(N2CCC(c3ccc(OC(F)(F)F)cc3)CC2)cc1 [TELACEBEC]
- Inhibition (Klebsiella pneumoniae): 18.33%
- Inhibition (Candida albicans): 2.34%
- Inhibition (Cryptococcus neoformans): -3.29%

Compound: CC(Oc1cccc(Cl)c1)C(=O)Nc1ccc2oc(-c3ccncc3)nc2c1 (stereo not drawn)
- Inhibition (Klebsiella pneumoniae): 9.56%
- Inhibition (Candida albicans): 6.74%
- Inhibition (Cryptococcus neoformans): -15%

Compound: Nc1ncnc2[nH]nc(Cc3cccc4ccccc34)c12
- Inhibition (Klebsiella pneumoniae): 12.26%
- Inhibition (Candida albicans): 3.76%
- Inhibition (Cryptococcus neoformans): -8.72%
